Screening results from PubChem.
HT1080-NT tox – qHTS for induction of synthetic lethality in tumor cells producing 2HG: qHTS for the HT-1080-NT fibrosarcoma cell line; HT-1080-NT fibrosarcoma viability, CellTiter-Glo ATP luminescence, 48 h; Potency, µM (titrated, usually from 46.1 µM), for inactives: at the highest dose activity, negative = less viability, most hits filed as cytotoxic; AID 686970, 2013; hit rate 1.6% among 360,000;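 also: NT is the 2HG producing partner of a matched IDH1 knockdown line; potency is read from the fitted curve at half-maximal effect; 0% = DMSO-treated cells and -100% = media-only wells without cells; nearly all actives have a fitted effect of over 55% in size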
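Fibrosarcoma NT cells, 750 per well in 5% FBS RPMI, were exposed to compound for 48 hours. Viability: CellTiter-Glo luminescence.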
TDP1 cell CPT – qHTS for Inhibitors of human tyrosyl-DNA phosphodiesterase 1 (TDP1): qHTS in cells in presence of CPT; chicken DT40 Tdp1-/-;hTDP1 cells + 20 nM CPT, ATP luminescence, 48 h; Potency, µM (titrated, usually from 46.2 µM), for inactives: at the top dose activity change, negative = growth inhibition, actives largely listed as inhibitors; hit rate 12% among 420,000; also: potency is read from the fitted curve at half-maximal effect; nearly all actives have a fitted effect of over 55% in size
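Chicken DT40 Tdp1-/- cells complemented with human TDP1, 400 cells/well, exposed to compounds plus 20 nM camptothecin for at least 48 h at 37 C; viability read as ATP content by CellTiter-Glo luminescence.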
TDP1 cell noCPT – qHTS for Inhibitors of human tyrosyl-DNA phosphodiesterase 1 (TDP1): qHTS in cells in absence of CPT; DT40 Tdp1-/- hTDP1 cells, no CPT, ATP luminescence, 48 h; Potency, µM (series often up to 46.2 µM), inactives show at the highest dose activity change, negative = growth inhibition, most hits filed as inhibitors; hit rate 15% among 420,000; AID 686978, 2013; also: potency is read from the fitted curve at half-maximal effect; nearly all actives have a fitted effect of over 55% in size
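Compound effects on proliferation are scored in DT40 Tdp1-/-;hTDP1 cells in the absence of CPT. ATP levels (CellTiter-Glo luminescence) are recorded after a ≥48 hr, 37 °C incubation.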
IL-1B inflam inh – qHTS for Inhibitors of Inflammasome Signaling: IL-1-beta AlphaLISA Primary Screen. THP-1 LPS/ATP IL-1B secretion, AlphaLISA, 16 h; hits give low values. activity change, % at 57.5 µM. hit rate 4.7% among 360,000; in the data active = activity change below about -50%; inconclusive = mostly about -30% to -49%
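THP-1 cells pretreated 1 hr with compounds (up to 57.5 uM final), then stimulated with LPS (250 ng/mL final) plus ATP (1.25 mM final); secreted IL-1B measured by AlphaLISA after 16 hr, decreased signal indicating inhibition.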
12-LOX inh – Primary qHTS assay for inhibitors of human arachidonate 12S-lipoxygenase (ALOX12): Round 2; Potency, µM (top dose mostly 108 µM), inactives show at the highest dose activity change, negative = inhibition, most hits filed as inhibitors; hit rate 1.1% among 580,000; purified 12hLO, xylenol orange hydroperoxide absorbance; Polyunsaturated fatty acid lipoxygenase ALOX12 (Homo sapiens), P18054; also: potency is read from the fitted curve at half-maximal effect
Target sequence (P18054 whole entry, looked up): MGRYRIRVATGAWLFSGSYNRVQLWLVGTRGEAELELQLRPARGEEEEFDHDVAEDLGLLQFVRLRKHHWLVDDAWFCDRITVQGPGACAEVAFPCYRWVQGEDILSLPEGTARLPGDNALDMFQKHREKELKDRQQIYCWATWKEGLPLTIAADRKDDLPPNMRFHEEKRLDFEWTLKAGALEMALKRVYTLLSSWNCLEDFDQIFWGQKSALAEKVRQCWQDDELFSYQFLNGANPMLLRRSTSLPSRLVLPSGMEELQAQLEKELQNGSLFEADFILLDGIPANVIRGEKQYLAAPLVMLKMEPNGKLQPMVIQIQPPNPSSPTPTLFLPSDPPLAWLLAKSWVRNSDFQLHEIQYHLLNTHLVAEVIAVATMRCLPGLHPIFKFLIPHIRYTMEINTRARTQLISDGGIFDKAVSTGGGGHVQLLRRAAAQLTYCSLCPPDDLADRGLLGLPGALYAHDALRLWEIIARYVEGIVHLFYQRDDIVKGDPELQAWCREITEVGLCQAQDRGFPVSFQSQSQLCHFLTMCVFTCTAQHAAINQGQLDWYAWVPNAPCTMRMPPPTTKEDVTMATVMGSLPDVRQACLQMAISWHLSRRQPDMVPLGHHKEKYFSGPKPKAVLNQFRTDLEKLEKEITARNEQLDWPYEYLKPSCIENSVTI
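Hydroperoxide product was detected by ferrous iron/xylenol orange as the 573 to 405 nm absorbance ratio. Arachidonic acid at 40 uM (final) was turned over for 30 min at room temperature by 150 nM human 12hLO, pH 7.0 Hepes buffer, after 15 min compound preincubation.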
HT1080 IDH1KD tx – qHTS for induction of synthetic lethality in tumor cells producing 2HG: qHTS for the HT-1080-IDH1KD cell line; Potency, µM (titrated, usually from 46.1 µM), without a hit: at the highest dose activity, negative = toxicity, hits mostly cytotoxic; AID 686971, 2013; HT-1080 IDH1 knockdown viability, ATP luminescence, 48 h; hit rate 2% among 360,000;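 also: potency is read from the fitted curve at half-maximal effect; 0% = DMSO wells and -100% = cell-free medium wells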
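Luminescent ATP read-out (CellTiter-Glo, 10 min at room temperature) after 48 h compound exposure at 37 °C gave viability of IDH1-knockdown HT-1080 cells. Activity was normalised to DMSO and cell-free wells, then fitted as concentration-response curves.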
* marks the source's active call; other numbers are inactive results; ? = inconclusive; / = no result shown; ! = a repeat was not active; [ ] = remark or other dose. The full list was thinned out, with hits kept by preference. Unless noted, calls follow the shape of the dose curve; as a rule, active = well fitted curve in the direction sought with a large enough effect; inconclusive = small, poorly fitted or top-dose-only effect, or another doubt; inactive = no such curve, though single readings can be large; an effect the other way counts as inactive or inconclusive. Unless noted, % is scaled to controls: 0 for no effect and ±100 for the full control effect.

SMILES	HT1080-NT tox	TDP1 cell CPT	TDP1 cell noCPT	IL-1B inflam inh	12-LOX inh	HT1080 IDH1KD tx
COc1cccc(Nc2ncc3ncc(=O)n(CCC#N)c3n2)c1	/	-6%	-11%	/	0%	/
O=C(NC1CCCN(c2cc(-c3ccc(F)cc3)[nH]n2)C1)c1nccc2ccccc12 (stereo not drawn)	/	/	/	/	13%	/
O=C(CSc1nnc(COc2ccc(Br)cc2)o1)N1CCOCC1	21%	-33%	18µM*	42	-9%	-14%
CCC(Oc1ccccc1Cl)C(=O)O (stereo not drawn)	/	/	/	/	-7%	/
CCCS(=O)(=O)Nc1ccc2c(c1)CC(=O)N2CC	/	/	/	/	2%	/
CC(NC(=O)CCNC(=O)C1CCCC1)c1ccccc1 (stereo not drawn)	/	/	/	/	-9%	/
Cc1ccc2c(c1)COc1c3ccc(C(=O)O)cc3nn1-2	-27%	-17%	-18%	4	-2%	-18%
CC(=O)Nc1cccc(NC(=O)Nc2ccc(C)c(Cl)c2)c1	0%	-3%	-22%	-15	-14%	-12%
COc1ccc(-c2cnc3c(NC(C)=O)cc(-c4cccc(C(=O)NCCN(C)C)c4)cn23)cc1OC	?	?	12µM*	?	7%	33µM*
Cc1c(C(=O)N2c3ccccc3Sc3ccccc32)cccc1[N+](=O)[O-]	-21%	?	26µM*	-14	7%	-30%
CCC(C(=O)Nc1cccc(C(C)=O)c1)n1cnc2ccccc2c1=O (stereo not drawn)	/	/	/	/	-23%	/
O=C1C2C(c3ccccc3)CC=CC2[C@H](c2ccc(C(F)(F)F)cc2)N1Cc1ccccc1 (stereo partly drawn)	?	18µM*	?	-18	-10%	?
CC(=O)Nc1ccc(NC(=O)c2ccc(-c3ccccc3Cl)o2)cc1	3%	?	-28%	-18	?	5%
COCCn1c(C)cc(C(=O)COC(=O)c2n[nH]c3ccccc23)c1C	-10%	-29%	23µM*	-4	-32%	-15%
Oc1ccc(N=Nc2c(O)ccc3ccccc23)cc1	11µM*	18µM*	?	-51*	?	?
COC(=O)c1ccc(CSc2nc3ccc(S(N)(=O)=O)cc3[nH]2)cc1	5%	-4%	1%	-101*	-7%	-2%
CCOc1ccc2c(n1)CCN(C(=O)Cc1cccc(OC)c1)C2	/	/	/	/	20%	/
CN(C)C(=S)Nn1c(-c2ccccc2)nc2ccccc2c1=O	21%	-5%	-23%	5	5%	25%
COc1cccc(CN2CCC3(CC2)NC(=O)c2ccccc2O3)c1	/	/	/	/	-10%	/
Oc1c(C(c2cccs2)N2CCN(c3cccc(Cl)c3)CC2)sc2ncnn12 (stereo not drawn)	-1%	?	23µM*	?	23%	-14%
Cc1ccc(S(=O)(=O)N2CCC(C(=O)N3CCN(Cc4ccccc4)CC3)CC2)cc1	-2%	21µM*	?	7	?	-1%
CCCCC1(COC(=O)CCC(=O)O)C(=O)N(c2ccccc2)N(c2ccccc2)C1=O	-8%	0.0023µM*!	?	-4	-11%	5%
CCN(CC)c1ccc(NC(=O)c2c(OC)cccc2OC)c(C)c1	21%	-12%	-10%	-28	-5%	9%
Cc1ccc(-c2nc3ccccc3[nH]2)cc1NC(=O)c1ccc2c(c1)OCO2	-7%	?	?	-17	16%	-12%
O=C(N/N=C/c1cccc(O)c1)c1ccc(NC(=O)C2CCCCC2)cc1	-7%	?	?	-2	472%	-27%
SMILES	HT1080-NT tox	TDP1 cell CPT	TDP1 cell noCPT	IL-1B inflam inh	12-LOX inh	HT1080 IDH1KD tx
COc1ccc(/C=N/NC(=S)N[C@H]2CC3CCC2C3)cc1 (stereo partly drawn)	7%	?	?	4	10µM*	-6%
CC(C)c1nc(CN(C)C(=O)N[C@H](C(=O)N[C@@H](Cc2ccccc2)C[C@H](O)[C@H](Cc2ccccc2)NC(=O)OCc2cncs2)C(C)C)cs1	/	17µM*!	21µM*!	/	-24%[57.4 µM]	/
CC(OC(=O)c1ccc(NC(=O)CC#N)cc1)C(=O)Nc1ccc(Oc2ccccc2)cc1 (stereo not drawn)	/	/	/	/	-12%	/
O=c1c2ccccc2ncn1Cc1cccc2ccccc12	-2%	?	-13%	-54*	-1%	1%
O=C(C1=C[C@@H](c2csc3ccccc23)C[C@@H](OCCCCO)O1)N1CCN(Cc2ccc3c(c2)OCO3)CC1	-27%	?	?	?	-29%	-26%
O=C1CC(c2ccco2)CC(O)=C1C=Nc1ccccc1-c1ccccc1 (stereo not drawn)	-22%	18µM*	?	-29	-7%	-16%
COc1cccc(C(=O)Nc2ccc(-c3nc4ccccc4o3)c(O)c2)c1	?	18µM*	16µM*	-5	4%	?
Cc1ccc(O)c(NC(=O)CSc2n[nH]c(-c3ccccc3)n2)c1	-8%	?	16µM*	88	-10%	-22%
CCOC(=O)c1c(NC(=O)C(=O)NCc2ccccc2)sc2c1CC(C)(C)OC2	/	/	/	/	16%	/
CC1Cc2ccccc2N1C(=O)CSc1nncn1C (stereo not drawn)	18%	8%	-20%	4	-4%	6%
CN(Cc1ccccc1)S(=O)(=O)c1ccc(Cl)c(C(=O)NCCc2ccccn2)c1	5%	16µM*	?	2	0%	-12%
COc1ccc(-c2oc(=O)c3cc(OC)c(OC)cc3c2-c2ccc3c(c2)OCO3)cc1	-3%	16µM*	18µM*	-11	-15%	-6%
COc1ccc(C(=O)NNC(=O)c2ccc3ccccc3n2)cc1	-15%	16µM*	4.1µM*	-98*	8%	?
CCOc1ccc(C(=O)Nc2ccc3nc(SCC(=O)N(C)c4ccccc4)sc3c2)cc1	/	2.1µM*	3.7µM*	/	-26%	/
CCCCc1nn2c(=O)cc(COC(=O)CSc3ccc(C)cc3)nc2s1	/	/	/	/	7%	/
Cc1cccc(NC2=C(NC(=O)c3ccccc3)C(=O)c3ccccc3C2=O)c1	?	10µM*	12µM*	-74*	14µM*	?
COc1ccc(C2=C(C)C(N3CCN(c4ccc(OC)cc4)CC3)=NS2(=O)=O)cc1	/	-4%	-6%	/	-19%	/
CC(Sc1nc(CN2CCOCC2)nc2ccccc12)C(=O)N1CCCCCC1 (stereo not drawn)	/	/	/	/	0%	/
O=C(NCCc1ccccn1)c1cccc(Cl)c1	/	/	/	/	13%	/
